Assay results reported in PubChem BioAssay (NCATS).
Inconclusive results are not listed. Unless noted, calls follow the shape of the dose curve; as a rule, active = well fitted curve in either direction with a large enough effect (not every such curve was filed as active); inconclusive = small, poorly fitted or top-dose-only effect, or another doubt; inactive = flat fitted curve, though single readings scatter.

Tests used:
[1] = AP1 Signaling Pathway (AID 357); conditions: ME-180 AP-1-bla reporter, EGF-induced, beta-lactamase ratio, 5 h; at 17.2 µM (top of the series) unless noted; also: % is scaled to controls: 0 for no effect and ±100 for the full control effect
Procedure, shortened: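 AP-1-bla ME-180 cells with beta-lactamase reporter under AP-1 response element, stimulated with EC50 EGF; compounds titrated, 5 hours at 37 degrees Celsius. CCF4 read at 460/530 nm ratio; positive and negative modulators judged by AC50.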

[2] = NFAT Signaling Pathway (AID 444); conditions: Jurkat NFAT-bla M1, carbachol, beta-lactamase ratio, 5 h; at 17.2 µM (top of the series) unless noted;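 also: carbachol stimulus at about its EC50 of 1 µM final; % is scaled to controls: 0 for no effect and ±100 for the full control effect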
Procedure, shortened: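 Read-out: CCF4 FRET ratio (460 nm/530 nm) after 1 h RT dye loading, used for %activity and AC50 from titration series. Cells: Jurkat NFAT-β-lactamase/M1 line, treated with compound plus 1 uM carbachol for 5 h, 37 °C.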

[3] = Stat Signaling Pathway (AID 446); conditions: ME-180 SIE beta-lactamase reporter, IL-6 stimulated, 5 h; at 17.2 µM (top of the series) unless noted;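 also: ME-180 cervical cancer cells given 40 pM IL-6 alongside compound; SIE-controlled beta-lactamase reporter measured as 460/530 nm FRET emission ratio; % is scaled to controls: 0 for no effect and ±100 for the full control effect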
Procedure, shortened: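 Reporter line: ME-180 cervical carcinoma, SIE-beta-lactamase. Treatment: compound with 40 pM IL-6, 5 hrs, 37 C, in low-serum OPTI-MEM with 10 mM HEPES pH 7.3. Detection: 460/530 nm fluorescence.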

[4] = molecular target: Glucocorticoid receptor (Homo sapiens) (UniProt P04150); experiment: GR-GFP Redistribution (AID 450;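 active = compounds whose dose series gives a full or clear partial fitted curve of increased nuclear translocation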; also: potency is read from the fitted curve at half-maximal effect)
Sequence of Glucocorticoid receptor (Homo sapiens) (P04150 whole entry, looked up): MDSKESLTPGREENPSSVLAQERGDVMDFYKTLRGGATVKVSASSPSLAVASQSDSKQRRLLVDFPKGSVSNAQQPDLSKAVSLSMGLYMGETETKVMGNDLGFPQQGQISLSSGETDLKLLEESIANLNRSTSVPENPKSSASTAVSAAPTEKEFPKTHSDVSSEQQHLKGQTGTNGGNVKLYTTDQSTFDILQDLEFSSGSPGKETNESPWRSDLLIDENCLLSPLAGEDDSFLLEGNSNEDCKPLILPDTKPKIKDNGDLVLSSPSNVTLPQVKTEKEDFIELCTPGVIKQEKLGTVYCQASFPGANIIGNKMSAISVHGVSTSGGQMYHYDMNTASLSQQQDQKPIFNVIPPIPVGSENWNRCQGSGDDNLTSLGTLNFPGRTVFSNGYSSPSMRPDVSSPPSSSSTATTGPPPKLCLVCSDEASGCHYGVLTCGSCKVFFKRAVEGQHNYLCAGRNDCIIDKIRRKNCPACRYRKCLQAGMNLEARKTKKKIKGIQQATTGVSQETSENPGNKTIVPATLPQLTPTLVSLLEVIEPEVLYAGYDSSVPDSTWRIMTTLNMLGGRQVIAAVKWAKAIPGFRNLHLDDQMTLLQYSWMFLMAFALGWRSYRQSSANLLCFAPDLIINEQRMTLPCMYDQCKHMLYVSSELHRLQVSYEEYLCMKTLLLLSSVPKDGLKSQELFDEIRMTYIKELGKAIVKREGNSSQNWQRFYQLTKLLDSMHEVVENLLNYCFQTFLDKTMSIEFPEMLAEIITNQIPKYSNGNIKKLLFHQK

O=c1c(C=NCCCn2ccnc2)c(-c2ccccc2)[nH]n1-c1nc2ccccc2s1
inactive: activity change, negative = inhibition [1] -0.182% | activity change, negative = inhibition [2] -18.1% | activity, negative = inhibition [3] -15.5% | Potency [4] > 20.6 µM

Cn1c(=O)n(CCc2ccccc2)c(=O)c2c1ncn2Cc1ccccc1
inactive: activity change, negative = inhibition [1] -15.9% | activity change, negative = inhibition [2] -7.53% | activity, negative = inhibition [3] -18.1% | Potency [4] > 20.6 µM

CC(C)COc1nc2ccccc2nc1C(C#N)C(=O)NC1CCCCC1 (centres undefined)
inactive: activity change, negative = inhibition [1] -1.14% | activity change, negative = inhibition [2] 0.574% | activity, negative = inhibition [3] 5.36% | Potency [4] > 20.6 µM

Nc1nonc1-c1noc(N2CCOCC2)n1
inactive: activity change, negative = inhibition [1] 4.65% | activity change, negative = inhibition [2] -8.54% | activity, negative = inhibition [3] -2.07% | Potency [4] > 20.6 µM

O=C(O)CCCCCN1C(=O)CCC1=O
inactive: activity change, negative = inhibition [1] 13.2% | activity change, negative = inhibition [2] 23.1% | activity, negative = inhibition [3] 5.29% | Potency [4] > 20.6 µM

COc1cccc(-c2nnc3sc(-c4ccc(Cl)cc4)nn23)c1
inactive: activity change, negative = inhibition [1] 5.29% | activity change, negative = inhibition [2] -1.08% | activity, negative = inhibition [3] 11.1% | Potency [4] > 20.6 µM

COc1cccc(Cn2c(NCc3ccco3)nc3c2c(=O)n(C)c(=O)n3C)c1
inactive: activity change, negative = inhibition [1] -11% | activity change, negative = inhibition [2] -5% | activity, negative = inhibition [3] -24.4% | Potency [4] > 20.6 µM

CC1(C)CC(=O)C(CCCN2C(=O)c3ccccc3C2=O)C(=O)C1
inactive: activity change, negative = inhibition [1] 8.1% | activity change, negative = inhibition [2] 2.72% | activity, negative = inhibition [3] 16.7% | Potency [4] > 20.6 µM

Cc1ccc(C2/C(=C(\O)c3cnn(-c4ccccc4)c3C)C(=O)C(=O)N2CCN(C)C)o1 (centres undefined)
inactive: activity change, negative = inhibition [1] -6.2% | activity change, negative = inhibition [2] -12.1% | activity, negative = inhibition [3] 4.22% | Potency [4] > 20.6 µM

C=CCOc1ccc(C2/C(=C(\O)c3ccc(F)cc3)C(=O)C(=O)N2CCCN(C)C)cc1 (centres undefined)
inactive: activity change, negative = inhibition [1] 4.74% | activity change, negative = inhibition [2] -5.15% | activity, negative = inhibition [3] 17% | Potency [4] > 20.6 µM

C=CCOc1nc2c(c(=O)n(C)c(=O)n2C)n1Cc1ccc(Cl)cc1
inactive: activity change, negative = inhibition [1] -1.14% | activity change, negative = inhibition [2] -8.76% | activity, negative = inhibition [3] -5.11% | Potency [4] > 20.6 µM

C/C(=N\O)C1(C)N(O)C(C)(C)C(c2ccco2)=[N+]1[O-] (centres undefined)
inactive: activity change, negative = inhibition [1] 5.37% | activity change, negative = inhibition [2] 9.27% | activity, negative = inhibition [3] 1.33% | Potency [4] > 20.6 µM

CNS(=O)(=O)c1cccc2nsnc12
inactive: activity change, negative = inhibition [1] 6.07% | activity change, negative = inhibition [2] 4% | activity, negative = inhibition [3] 14.7% | Potency [4] > 20.6 µM

COc1cc(OC)cc(C(=O)N2CCC(N3CCN(c4ccccc4)CC3)CC2)c1
inactive: activity change, negative = inhibition [1] 5.25% | activity change, negative = inhibition [2] -4.18% | activity, negative = inhibition [3] 4.25% | Potency [4] > 20.6 µM

Cc1ccc(/C=c2\sc3n(c2=O)CN(c2ccc(Br)cc2)CN=3)o1
inactive: activity change, negative = inhibition [1] 25.9% | activity change, negative = inhibition [2] -11.3% | activity, negative = inhibition [3] 0.614% | Potency [4] > 20.6 µM

Clc1cccc(-c2nn3c(COc4ccccc4)nnc3s2)c1
inactive: activity change, negative = inhibition [1] 6.46% | activity change, negative = inhibition [2] -0.831% | activity, negative = inhibition [3] 17.5% | Potency [4] > 20.6 µM

CCCCOc1ccc(C(=O)N2CCCC2C(=O)O)cc1 (centres undefined)
inactive: activity change, negative = inhibition [1] -0.0169% | activity change, negative = inhibition [2] -4.49% | activity, negative = inhibition [3] 9.6% | Potency [4] > 20.6 µM

CCCCC1(C(=O)OCC)CC(CN2CCOCC2)OC1=O (centres undefined)
inactive: activity change, negative = inhibition [1] 2.64% | activity change, negative = inhibition [2] -18.1% | activity, negative = inhibition [3] 3.3% | Potency [4] > 20.6 µM

COc1ccccc1-c1c(C)oc2c(CN3CCN(C)CC3)c(O)ccc2c1=O
inactive: activity change, negative = inhibition [1] 1.13% | activity change, negative = inhibition [2] 5.13% | activity, negative = inhibition [3] 4.08% | Potency [4] > 20.6 µM

CC(C(=O)NC(=O)NCc1ccccc1)N1C(=O)c2ccccc2C1=O (centres undefined)
inactive: activity change, negative = inhibition [1] -0.38% | activity change, negative = inhibition [2] -0.399% | activity, negative = inhibition [3] 14.7% | Potency [4] > 20.6 µM

O=c1c(F)cn(C2CCCO2)c(=O)n1Cc1ccccc1Cl (centres undefined)
inactive: activity change, negative = inhibition [1] 0.0939% | activity change, negative = inhibition [2] -19.1% | activity, negative = inhibition [3] 11.6% | Potency [4] > 20.6 µM

N#Cc1ccc(-c2cccnc2)nc1SCC(=O)Nc1sc2c(c1C#N)CCC2
inactive: activity change, negative = inhibition [1] -1.23% | activity change, negative = inhibition [2] -7.12% | activity, negative = inhibition [3] -7.78% | Potency [4] > 20.6 µM

COc1ccccc1-c1nnc2sc(COc3ccccc3)nn12
inactive: activity change, negative = inhibition [1] -9.17% | activity change, negative = inhibition [2] 13.4% | activity, negative = inhibition [3] -10.5% | Potency [4] > 20.6 µM

O=C(NCCc1ccccc1)/C(=N\O)c1ccccc1
inactive: activity change, negative = inhibition [1] -2.29% | activity change, negative = inhibition [2] 11.6% | activity, negative = inhibition [3] -3.56% | Potency [4] > 20.6 µM

Cn1c(SCC(=O)N2CCOCC2)nnc1-c1ccc(Cl)cc1Cl
inactive: activity change, negative = inhibition [1] -13.7% | activity change, negative = inhibition [2] -5.6% | activity, negative = inhibition [3] 5.04% | Potency [4] > 20.6 µM

CC(=O)C1=C(O)C(=O)N(c2ccc(C(=O)O)cc2)C1c1ccccc1 (centres undefined)
inactive: activity change, negative = inhibition [1] 5.75% | activity change, negative = inhibition [2] -2% | activity, negative = inhibition [3] 0.835% | Potency [4] > 20.6 µM
